In PubChem BioAssay:
Activity calls are given as the source filed them.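 The calls were made as follows: active = inhibition above 50%; inactive = the rest.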

assay: HepG2 cytotoxicity, primary screen, cytotoxicity control for P. falciparum antimalarial project, cell-based, ATP luminescence (AID 2303); conditions: HepG2 viability, 24-48 h, at 10 µM, hits give high values;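 also: 0% = DMSO wells and 100% = digitonin-killed cells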

Compound	inhibition
CCCCNCc1ccc(-c2nc(CN(Cc3ccc(Cl)c(Cl)c3)S(=O)(=O)c3ccc(NC(C)=O)cc3)cs2)cc1	30% (inactive)
CC(=O)Nc1nc(C(=O)Nc2cccc(-c3ccc4c(cnn4CC4CC4)c3)c2)cs1	16% (inactive)
CCc1c[nH]c2c(N3CCCC3=O)cc(C(=O)N[C@@H](Cc3ccccc3)[C@H](O)CNC(C)(C)CCCC(C)C)cc12	22% (inactive)
Nc1ncnc2cc(-c3cccc(S(N)(=O)=O)c3)sc12	13% (inactive)
COc1cc(F)c2ncc(Cl)c(C(O)CN3CCC(NC(=O)c4ccc5c(n4)NC(=O)CO5)CC3)c2c1 (centres undefined)	22% (inactive)
CCN(CC)C(=S)N=Nc1c(O)[nH]c2c(C)cccc12	28% (inactive)
CCCCCCCCCn1c(NCc2cc(Cl)ccc2O)nc2ccccc21	13% (inactive)
CCCC(CNCc1cccc(C)c1)CNc1cc(=O)c2ccccc2[nH]1 (centres undefined)	-2% (inactive)
CCOc1ccc(-c2nonc2NC(=O)c2cccs2)cc1OCC	6% (inactive)
COc1ccc2nccc([C@@H](O)CN3CCC(NCc4[nH]c5ccccc5c4F)CC3)c2c1	19% (inactive)
CCc1c(CCNCCCCCCNCCc2ccc(OC)c(OC)c2CC)ccc(OC)c1OC	58% (active)
COc1ccc2nccc(NN=Cc3ccc(F)cc3)c2c1	2% (inactive)
COc1ccc(-c2ccccc2CNC2Cc3ccccc3C2)cc1S(=O)(=O)NCCN1CCCC1	18% (inactive)
Cc1ccc(N/C(N)=N/c2ncccc2OCc2c(F)cccc2Cl)cc1	78% (active)
Cc1nc(N)nc(N)c1-c1ccc(Br)cc1	46% (inactive)
CN(C)CCN(C)Cc1ccc(-c2ccc(NC(=O)c3cccc(Cl)c3)cc2)cc1	50% (active)
CN1CCN(c2cc(NC(=O)c3ccc(-c4ccc(Cl)cc4)cc3)ccc2Cl)CC1	30% (inactive)
O=C(NCCCCN1CCN(c2cccc3c2OCCO3)CC1)c1ccc(NC(=O)c2cc(Cl)cc(Cl)c2)cc1	21% (inactive)
O=C(COc1ccc(Cl)c(Cl)c1)NCCCCCN1CCCN(C(=O)Nc2cc(Cl)cc(Cl)c2)CC1	44% (inactive)
CCN(CCCN1CCCCC1)c1cc(C)nc(Nc2cc(Br)ccc2C)n1	32% (inactive)

Compound	inhibition
COc1ccc(-c2ccc(Nc3cccc(S(=O)(=O)CCN4CCC(CCN(C)C)CC4)c3)nc2)cn1	44% (inactive)
O=C(Nc1cccc(-c2csc(-c3nc4ccccc4[nH]3)c2)c1)c1ccoc1	36% (inactive)
CC(C)CNC(=O)c1cncc(-c2cccc(CNC3Cc4ccccc4C3)c2)c1	4% (inactive)
CN(Cc1cccc(O)c1)C1CCCN(c2cc(NC(=O)c3ccc(F)cc3)ccn2)C1 (centres undefined)	8% (inactive)
COCCNCc1ccc(-c2cccc(CN(C(=O)NCCc3ccccc3)C3CCN(Cc4ccccc4)CC3)c2)cc1	25% (inactive)
O=C(NCc1cccc(CN2CCOCC2)c1)c1cc(Br)cc(N2CCN(c3ccncc3)CC2)c1	25% (inactive)
CC(Oc1c(C2CCN(CCCCNC(=O)c3ccc(-c4ccc(Cl)cc4)cc3)CC2)ccc2c1CCCC2)C(N)=O (centres undefined)	100% (active)
CCn1ncc(Cl)c1CN(C)S(=O)(=O)c1ccc(Br)cc1	9% (inactive)
NS(=O)(=O)c1ccc(CNC(=O)c2cnc3c(O)cccc3c2Nc2cccc(NC(=O)c3ccc(Cl)c(Cl)c3)c2)cc1	56% (active)
CC(C)C[C@H]1C(=O)N[C@H](C2Cc3ccccc3C2)C(=O)N1[C@@H](C(=O)Nc1ccccc1OCc1ccccc1)c1ccc(F)cc1F	12% (inactive)
COc1ccc(CN(C)CCCOc2ccc(NC(=O)c3cccc4c(=O)c5cccc(C)c5[nH]c34)cc2)cc1OC	3% (inactive)
CCCC1N=C(N)N=C(N)N1c1ccc(OC)cc1 (centres undefined)	-2% (inactive)
OCc1ccc2nc3c(cc2c1)-c1cccc2cccc-3c12	16% (inactive)
COc1ccc(C)c(Nc2ccnc(Nc3ccc(-c4cnc[nH]4)cc3)n2)c1	40% (inactive)
Cc1[nH]c(C)c(-c2ccc(OCc3ccccc3)cc2)c(=O)c1Br	19% (inactive)
CCOc1ccc2nc(C)cc(NN=Cc3cccnc3)c2c1	18% (inactive)
CN(C)CCNC(=O)c1ccc(-c2cnc3ccc(NCc4ccc(Cl)c(Cl)c4)nn23)cc1	60% (active)
COc1cccc(NC(=O)c2cc([N+](=O)[O-])ccc2NC(=O)CN2CCc3ccccc3C2)c1	5% (inactive)
CCNC(=O)NC1CCN(Cc2c(-c3cccs3)nc3ccccc3c2C(=O)N[C@@H](C)C2CCCCC2)CC1	-1% (inactive)
